According to PubChem BioAssay (NCATS):
Results filed as inconclusive are left out. Activity calls are given as the source filed them. Unless noted, the call rests on the fitted dose curve; in most records, active means well fitted curve in the direction sought with a large enough effect; inconclusive means small, poorly fitted or top-dose-only effect, or another doubt; inactive means no such curve, though single readings can be large; an effect the other way counts as inactive or inconclusive.

Tests used:
[1] = High Content Imaging Cell-Based qHTS for Inhibitors of the mTORC1 Signaling Pathway in MEF (Tsc2-/-, p53-/-) Cells (AID 2666);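 further: percent of cells scored positive for phospho-rpS6 Ser235/236 immunostaining by imaging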; further: potency means the concentration at half of the fitted maximal effect
Procedure, shortened: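 Phospho-rpS6 (Ser235/236) immunofluorescence, normalized and scored as % positive cells using rapamycin and DMSO controls, was read in empty-vector Tsc2-/-, p53-/- MEFs after 24 h compound exposure at 37 C; propidium iodide counted cells.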

[2] = High Content Imaging Cell-Based qHTS for Inhibitors of the mTORC1 Signaling Pathway in MEF Cells (AID 2667); further: potency means the concentration at half of the fitted maximal effect
Procedure, shortened: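 WT MEFs (Tsc2-/-, p53-/- re-expressing Tsc2), in DMEM + 10% FBS, were treated with compound for 24 h at 37 C. Cells were then fixed and stained for phospho-rpS6 Ser235/236 with propidium iodide as cell count. Values are % positive cells, with thresholds set against rapamycin-treated cells.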

[3] = molecular target: Ubiquitin carboxyl-terminal hydrolase 2 (Homo sapiens) (UniProt O75604); assay: qHTS Validation Assay for Inhibitors of Ubiquitin-specific Protease USP2a Using CHOP2 as the Reporter (AID 463106); further: potency means the concentration at half of the fitted maximal effect
Procedure, shortened: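 USP2 core (10 nM final) was preincubated with compound 30 min at RT in pH 8.0 Tris/CaCl2/beta-ME/CHAPS buffer. Ub-CHOP2 and reporter substrate (25 nM final each) were then added, with fluorescence (Ex 485/Em 531) read after 60 min. Data were normalized to NEM full inhibition and fitted to concentration-response curves.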

[4] = molecular target: DNA polymerase III PolC-type (Bacillus subtilis (strain 168)) (UniProt P13267); assay: qHTS Validation Assay for the Inhibitors of DNA Replication in Gram-Positive Bacteria (AID 485295); further: potency means the concentration at half of the fitted maximal effect
Procedure, shortened: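 Reconstituted B. subtilis holoenzyme (Pol III, beta clamp, SSB, primase) was preincubated with compound at room temperature, then given single-stranded circular M13Gori plus dNTPs and NTPs. EDTA-containing PicoGreen stopped the reaction, and dsDNA product was read by fluorescence.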

[5] = molecular target: Thioredoxin reductase 1, cytoplasmic (Rattus norvegicus) (UniProt O89049); assay: qHTS Assay for Inhibitors of Mammalian Selenoprotein Thioredoxin Reductase 1 (TrxR1) (AID 488773); details: Potency: inhibition; further: nearly all actives have a fitted effect of over 40% in size; further: potency means the concentration at half of the fitted maximal effect
Procedure, shortened: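 Steps: enzyme (90 nM) plus NADPH (400 uM final), 5 min at ~22 deg C; compound added, 15 min; selenite (400 uM final) added; fluorescence followed for 8 min. Concentration-response curves derived from the normalized delta values.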

[6] = molecular target: Flap endonuclease 1 (Homo sapiens) (UniProt P39748); assay: qHTS Validation Assay for the Inhibitors of Human Flap endonuclease 1 (FEN1) (AID 488816); further: potency means the concentration at half of the fitted maximal effect
Procedure, shortened: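 Human FEN1 (10 nM) preincubated 15 min at room temperature with compounds, then flap DNA substrate added at 50 nM final. Fluorescence read at 0 and 15 min; concentration-response fitted with four-parameter Hill equation.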

[7] = molecular target: M-phase phosphoprotein 8 (Homo sapiens) (UniProt Q99549); assay: qHTS Validation Assay for Inhibitors for MPP8 Chromodomain Interactions with Methylated Histone Tails (AID 488949); further: nearly all actives have a fitted effect of over 55% in size; further: potency means the concentration at half of the fitted maximal effect
Procedure, shortened: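 MPP8 (50 nM) was preincubated with biotinylated H3(1-18)K9me3 peptide (50 nM) in PBS pH 7.4, 0.01% Tween-20 for 30 min at room temperature, then with compounds for 30 min; binding was detected by AlphaScreen.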

[8] = molecular target: RecQ-like DNA helicase BLM (Homo sapiens) (UniProt P54132); assay: qHTS Validation Assay for Inhibitors of Bloom's syndrome helicase (BLM) (AID 2364)
Procedure, shortened: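 50 nM BLM preincubated 15 min at room temperature with compound in pH 8.0 Tris buffer containing 2.5 ug/ml poly(dI-dC); started with 200 nM TAMRA/BHQ-2 forked duplex and 2 mM ATP (final). Unwinding read as TAMRA fluorescence increase, two reads 2 h apart.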

[9] = Validation screen for inhibitors of Lassa infection (AID 463096; calls by dose curve; further: potency means the concentration at half of the fitted maximal effect)
[10] = molecular target: ATP-dependent 6-phosphofructokinase (Trypanosoma brucei brucei) (UniProt O15648); assay: qHTS Validation Assay to Find Inhibitors of T. brucei phosphofructokinase (AID 485368); further: potency means the concentration at half of the fitted maximal effect
Procedure, shortened: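 Steps: substrate mix (0.5 mM F6P, 0.1 mM ATP, MgCl2, TEA pH 8.0); compound; 1.25 nM T. brucei PFK; 45 min RT; ATP depletion 10 min; ADP-to-ATP detection 10 min; luminescence read; curve fitting and classification.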

[11] = Cytometric Cell-Based qHTS for Inhibitors of the mTORC1 Signaling Pathway in MEF (Tsc2-/-, p53-/-) Cells (AID 2660);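 further: percent of cells above a phospho-rpS6 to PI ratio cutoff in each well; series mostly up to about 38 µM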
Procedure, shortened: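 Immunofluorescence qHTS of rpS6 Ser235/236 phosphorylation: MEFs (Tsc2-/-, p53-/-) treated 24 h, 37 C, in DMEM + 10% FBS. Alexa-488 signal normalized to PI count, referenced to rapamycin (7.5 nM) and DMSO; PI cell number recorded for viability.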

[12] = Cytometry Cell-Based qHTS for Inhibitors of the mTORC1 Signaling Pathway in MEF cells (AID 2668); further: potency means the concentration at half of the fitted maximal effect
Procedure, shortened: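 WT MEFs (Tsc2-/-, p53-/- stably re-expressing WT Tsc2) in DMEM + 10% FBS received compounds 24 hrs after plating, for 24 hrs at 37 degree Celsius. Fixed cells stained with Alexa-488 anti-phospho-rpS6 Ser235/236 and propidium iodide; laser-scanning cytometry read-out.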

[13] = molecular target: Tumor susceptibility gene 101 protein (Homo sapiens) (UniProt Q99816); assay: qHTS Validation Assay for Iinhibitors of HIV-1 Budding by Blocking the Interaction of PTAP/TSG101 (AID 485342; calls by dose curve)
Procedure, shortened: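 Tsg101 binding domain (10 uM final) in pH 7.5 HEPES/NaCl/Tween 20/EDTA/TCEP buffer was mixed with pin-transferred compounds, then FITC-labeled PTAP peptide (50 nM final) was added; after 20 min at r.t., fluorescence polarization was read.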

[14] = qHTS Validation Assay to Find Inhibitors of Chronic Active B-Cell Receptor Signaling (AID 485345; active means well fitted curve in the direction sought with a large enough effect in the main read-out, with a control signal flat, not every such curve was filed as active)
Procedure, shortened: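 TMD8 ABC-DLBCL cells stably carrying doxycycline-inducible IkappaBalpha–green luciferase fusion plus unfused red luciferase; compounds 46 uM to 3 nM, 4 h at 37C with doxycycline. Corrected green/red luminescence ratio normalized to 10 uM MG-132 and basal cell wells; curves fitted.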

[15] = molecular target: Beta-2 adrenergic receptor (Homo sapiens) (UniProt P07550); assay: qHTS validation assay of beta-arrestin-biased ligands of beta2-adrenergic receptor (AID 485366)
Procedure, shortened: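 Arrestin-recruitment (Tango) reporter: ligand-bound beta2-AR recruits beta-arrestin, releasing tTA, which upregulates luciferase. Titrations of up to 46 microM incubated 18 hr at 37 degrees C before luminescent readout.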

[16] = molecular target: Thioredoxin reductase 1, cytoplasmic (Rattus norvegicus) (UniProt O89049); assay: qHTS Assay for Substrates of Mammalian Selenoprotein Thioredoxin Reductase 1 (TrxR1) (AID 488772);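 further: NADPH fluorescence in the first read after selenite addition and not the 8 min delta; series mostly up to about 57 µM; a drop in NADPH fluorescence below the no-compound background marks a TrxR1 substrate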
Procedure, shortened: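 Quantitative HTS in Tris-HCl buffer at pH 7.5 with EDTA and Tween-20, using rat TrxR1, 400 uM NADPH and 400 uM selenite (final). A fall in initial NADPH fluorescence relative to background marked substrate behaviour.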

[17] = Quantitative high throughput screen for delayed death inhibitors of the malarial parasite plastid, 96 hour incubation (AID 488745); further: nearly all actives have a fitted effect of over 70% in size; further: potency means the concentration at half of the fitted maximal effect
Procedure, shortened: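 Growth of reporter-bearing P. falciparum in red cells is measured after 96 h with compound, covering two erythrocytic cycles. Luminescence from the integrated luciferase serves as the growth signal.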

[18] = Quantitative high throughput screen for delayed death inhibitors of the malarial parasite plastid, 48 hour incubation (AID 488752); further: nearly all actives have a fitted effect of over 65% in size; further: potency means the concentration at half of the fitted maximal effect
Procedure, shortened: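 One parasite generation (48 h, 37 C, 5% CO2) of luciferase-reporter P. falciparum in erythrocytes is run with test compound; decreased luminescence indicates inhibited growth.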

[19] = Validation screen for small molecules that induce DNA re-replication in MCF 10A normal breast cells (AID 463097); further: potency means the concentration at half of the fitted maximal effect; nearly all actives have a fitted effect of over 60% in size
Procedure, shortened: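 Readout: Hoechst nuclear fluorescence intensity, 405 ex / 500-530 em, by scanning plate imager; re-replication scored as increase in nuclei with elevated DNA content. Cells exposed to compound 48 hr, 37 C, 5% CO2 beforehand.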

Measured: Potency

Sequence of Tumor susceptibility gene 101 protein (Homo sapiens) (Q99816 whole entry, looked up, the tested form may be a part): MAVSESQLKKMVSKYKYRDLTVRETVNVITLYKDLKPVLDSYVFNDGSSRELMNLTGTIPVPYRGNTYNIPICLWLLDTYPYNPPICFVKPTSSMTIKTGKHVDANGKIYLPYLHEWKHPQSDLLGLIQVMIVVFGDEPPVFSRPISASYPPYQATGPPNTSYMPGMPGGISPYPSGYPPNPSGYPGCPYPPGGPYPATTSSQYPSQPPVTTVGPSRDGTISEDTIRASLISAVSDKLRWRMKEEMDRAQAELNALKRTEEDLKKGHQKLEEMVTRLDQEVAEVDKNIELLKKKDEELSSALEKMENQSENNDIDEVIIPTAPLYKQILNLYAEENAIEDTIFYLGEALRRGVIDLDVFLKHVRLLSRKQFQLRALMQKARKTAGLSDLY
Sequence of M-phase phosphoprotein 8 (Homo sapiens) (Q99549 whole entry, looked up): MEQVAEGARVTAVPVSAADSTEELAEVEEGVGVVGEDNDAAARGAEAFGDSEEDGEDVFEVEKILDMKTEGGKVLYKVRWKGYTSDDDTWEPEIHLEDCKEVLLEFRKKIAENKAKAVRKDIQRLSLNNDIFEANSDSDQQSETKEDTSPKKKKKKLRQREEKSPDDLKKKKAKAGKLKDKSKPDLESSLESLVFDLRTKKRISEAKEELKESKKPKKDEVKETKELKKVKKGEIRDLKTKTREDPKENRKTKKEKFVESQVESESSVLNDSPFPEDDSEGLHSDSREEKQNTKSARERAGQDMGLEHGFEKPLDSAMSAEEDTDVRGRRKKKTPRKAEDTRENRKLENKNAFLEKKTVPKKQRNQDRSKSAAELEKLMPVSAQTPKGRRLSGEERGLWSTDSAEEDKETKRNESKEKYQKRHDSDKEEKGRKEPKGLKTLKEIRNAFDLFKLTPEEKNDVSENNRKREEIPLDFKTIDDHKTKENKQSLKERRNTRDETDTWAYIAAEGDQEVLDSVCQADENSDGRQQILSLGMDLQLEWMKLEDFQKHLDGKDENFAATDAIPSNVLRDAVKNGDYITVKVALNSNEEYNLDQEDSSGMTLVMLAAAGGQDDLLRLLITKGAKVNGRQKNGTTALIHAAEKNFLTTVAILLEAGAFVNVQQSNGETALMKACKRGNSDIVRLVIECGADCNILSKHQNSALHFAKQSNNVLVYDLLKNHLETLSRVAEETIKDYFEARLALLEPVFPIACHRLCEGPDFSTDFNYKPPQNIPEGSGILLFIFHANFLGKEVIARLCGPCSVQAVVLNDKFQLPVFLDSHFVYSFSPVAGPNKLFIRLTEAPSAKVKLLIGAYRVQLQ
Sequence of Ubiquitin carboxyl-terminal hydrolase 2 (Homo sapiens) (O75604 whole entry, looked up): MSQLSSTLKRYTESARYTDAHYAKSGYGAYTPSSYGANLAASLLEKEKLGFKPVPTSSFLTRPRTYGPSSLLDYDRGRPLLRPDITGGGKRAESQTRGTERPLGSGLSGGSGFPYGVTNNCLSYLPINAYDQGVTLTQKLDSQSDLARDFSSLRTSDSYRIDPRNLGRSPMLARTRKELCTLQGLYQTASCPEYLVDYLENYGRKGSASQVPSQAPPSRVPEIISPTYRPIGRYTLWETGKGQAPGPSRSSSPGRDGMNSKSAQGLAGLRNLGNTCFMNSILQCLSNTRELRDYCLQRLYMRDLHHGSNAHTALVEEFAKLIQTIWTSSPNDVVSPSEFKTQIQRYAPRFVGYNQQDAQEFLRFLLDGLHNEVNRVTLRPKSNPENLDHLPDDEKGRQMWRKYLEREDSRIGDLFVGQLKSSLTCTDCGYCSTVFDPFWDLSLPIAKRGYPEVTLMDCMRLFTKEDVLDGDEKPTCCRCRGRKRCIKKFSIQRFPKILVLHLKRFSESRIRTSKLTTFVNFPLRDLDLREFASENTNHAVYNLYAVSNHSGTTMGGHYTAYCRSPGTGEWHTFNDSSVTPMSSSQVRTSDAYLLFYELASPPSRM
Sequence of Flap endonuclease 1 (Homo sapiens) (P39748 whole entry, looked up): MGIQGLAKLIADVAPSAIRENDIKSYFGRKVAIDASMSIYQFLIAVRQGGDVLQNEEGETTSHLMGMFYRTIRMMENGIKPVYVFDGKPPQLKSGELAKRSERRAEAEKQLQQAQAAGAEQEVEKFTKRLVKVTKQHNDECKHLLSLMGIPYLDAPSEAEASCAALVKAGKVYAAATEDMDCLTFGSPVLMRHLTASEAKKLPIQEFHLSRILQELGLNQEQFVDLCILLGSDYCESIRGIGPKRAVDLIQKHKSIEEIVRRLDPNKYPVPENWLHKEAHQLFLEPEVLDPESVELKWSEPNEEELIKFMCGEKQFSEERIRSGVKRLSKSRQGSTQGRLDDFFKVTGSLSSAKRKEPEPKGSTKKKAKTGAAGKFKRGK
Sequence of ATP-dependent 6-phosphofructokinase (Trypanosoma brucei brucei) (O15648 whole entry, looked up): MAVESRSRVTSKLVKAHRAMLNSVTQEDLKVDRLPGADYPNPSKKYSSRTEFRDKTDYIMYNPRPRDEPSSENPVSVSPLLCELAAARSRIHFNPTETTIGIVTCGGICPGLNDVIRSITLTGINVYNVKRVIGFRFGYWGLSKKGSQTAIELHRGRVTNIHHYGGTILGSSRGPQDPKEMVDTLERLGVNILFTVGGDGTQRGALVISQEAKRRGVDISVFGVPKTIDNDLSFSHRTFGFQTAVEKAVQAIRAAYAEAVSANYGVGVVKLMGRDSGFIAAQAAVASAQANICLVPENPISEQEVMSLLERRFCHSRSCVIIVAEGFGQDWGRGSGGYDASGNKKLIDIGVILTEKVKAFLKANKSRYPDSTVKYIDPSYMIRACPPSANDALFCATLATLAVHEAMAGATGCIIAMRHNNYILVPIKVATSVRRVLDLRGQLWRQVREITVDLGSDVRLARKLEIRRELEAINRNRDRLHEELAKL
Sequence of DNA polymerase III PolC-type (Bacillus subtilis (strain 168)) (P13267 whole entry, looked up): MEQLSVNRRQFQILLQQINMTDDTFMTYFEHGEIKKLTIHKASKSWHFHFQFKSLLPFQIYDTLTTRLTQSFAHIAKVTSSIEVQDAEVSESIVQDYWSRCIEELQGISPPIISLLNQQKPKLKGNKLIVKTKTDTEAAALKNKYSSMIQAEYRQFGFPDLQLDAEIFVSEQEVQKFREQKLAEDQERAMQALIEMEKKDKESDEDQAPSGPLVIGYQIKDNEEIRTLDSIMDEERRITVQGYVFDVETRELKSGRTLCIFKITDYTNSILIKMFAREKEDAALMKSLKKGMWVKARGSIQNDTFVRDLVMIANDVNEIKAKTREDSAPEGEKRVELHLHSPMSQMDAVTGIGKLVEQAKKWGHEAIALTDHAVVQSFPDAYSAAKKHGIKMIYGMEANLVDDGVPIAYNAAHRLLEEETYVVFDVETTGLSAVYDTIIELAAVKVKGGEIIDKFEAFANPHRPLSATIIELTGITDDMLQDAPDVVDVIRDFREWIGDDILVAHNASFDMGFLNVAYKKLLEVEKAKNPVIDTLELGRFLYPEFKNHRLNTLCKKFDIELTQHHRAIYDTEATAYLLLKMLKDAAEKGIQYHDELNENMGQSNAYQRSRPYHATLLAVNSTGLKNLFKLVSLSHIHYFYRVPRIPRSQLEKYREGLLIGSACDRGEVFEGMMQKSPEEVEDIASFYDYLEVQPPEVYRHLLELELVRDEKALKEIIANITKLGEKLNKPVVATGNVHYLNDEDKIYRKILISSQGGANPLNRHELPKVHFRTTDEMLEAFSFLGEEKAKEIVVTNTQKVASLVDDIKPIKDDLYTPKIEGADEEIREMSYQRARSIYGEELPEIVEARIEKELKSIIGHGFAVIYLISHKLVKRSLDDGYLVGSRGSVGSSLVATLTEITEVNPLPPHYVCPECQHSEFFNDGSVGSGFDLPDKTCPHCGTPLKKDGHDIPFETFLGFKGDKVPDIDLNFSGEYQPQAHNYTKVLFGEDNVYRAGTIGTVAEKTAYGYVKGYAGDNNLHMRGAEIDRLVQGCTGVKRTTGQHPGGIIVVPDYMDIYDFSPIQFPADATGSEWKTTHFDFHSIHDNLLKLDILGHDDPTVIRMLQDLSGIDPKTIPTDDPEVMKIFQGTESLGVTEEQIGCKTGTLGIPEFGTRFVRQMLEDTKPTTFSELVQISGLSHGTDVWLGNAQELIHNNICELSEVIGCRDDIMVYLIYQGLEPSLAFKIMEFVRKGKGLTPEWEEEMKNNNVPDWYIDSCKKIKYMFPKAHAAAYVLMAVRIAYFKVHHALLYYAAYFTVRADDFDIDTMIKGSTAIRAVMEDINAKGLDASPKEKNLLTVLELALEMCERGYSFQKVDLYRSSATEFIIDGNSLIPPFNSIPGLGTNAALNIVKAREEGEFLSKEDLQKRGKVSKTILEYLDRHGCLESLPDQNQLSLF
Sequence of Beta-2 adrenergic receptor (Homo sapiens) (P07550 whole entry, looked up): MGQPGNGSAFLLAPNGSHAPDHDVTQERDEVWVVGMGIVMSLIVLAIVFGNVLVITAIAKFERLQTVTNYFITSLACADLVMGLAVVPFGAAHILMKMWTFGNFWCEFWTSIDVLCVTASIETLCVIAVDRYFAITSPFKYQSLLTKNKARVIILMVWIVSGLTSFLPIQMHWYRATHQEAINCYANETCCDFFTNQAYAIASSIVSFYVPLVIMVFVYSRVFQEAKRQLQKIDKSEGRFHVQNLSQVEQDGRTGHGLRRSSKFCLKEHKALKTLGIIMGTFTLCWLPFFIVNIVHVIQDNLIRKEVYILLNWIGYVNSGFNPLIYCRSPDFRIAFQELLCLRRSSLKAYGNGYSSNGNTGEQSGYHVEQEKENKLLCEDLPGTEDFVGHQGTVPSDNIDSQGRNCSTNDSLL

Cc1cc2c(C(C)C)c(O)c(O)c(C=O)c2c(O)c1-c1c(C)cc2c(C(C)C)c(O)c(O)c(C=O)c2c1O
active: [1] 2.61 µM | [2] 14.7 µM | [3] 5.21 µM | [4] 10.6 µM | [5] 15 µM | [6] 11.9 µM | [7] 15 µM

CC12CC3CC(C)(C1)CC(N)(C3)C2
inactive: [8] | [9] | [6]

CN1CCN(C2=Nc3cc(Cl)ccc3Nc3ccccc32)CC1
inactive: [9]

CC(CN1c2ccccc2Sc2ccccc21)N(C)C (stereo not drawn)
inactive: [9]

CCCNC(=O)NS(=O)(=O)c1ccc(Cl)cc1
inactive: [9]

COC(=O)Nc1nc2ccc(C(=O)c3cccs3)cc2[nH]1
inactive: [9]

NS(=O)(=O)c1cc2c(cc1Cl)NC=NS2(=O)=O
inactive: [9]

NC[C@H](O)c1ccc(O)c(O)c1
inactive: [9]

CNCCC(Oc1ccc(C(F)(F)F)cc1)c1ccccc1 (stereo not drawn)
inactive: [8] | [10]

Cc1ccccc1N1C(=O)c2cc(S(N)(=O)=O)c(Cl)cc2NC1C (stereo not drawn)
inactive: [9]

CC(C)=CCOc1c2occc2cc2ccc(=O)oc12
inactive: [11] | [1] | [2] | [12] | [3] | [4] | [13] | [14] | [15] | [16] | [5] | [6] | [7]

Cc1cn([C@H]2C=C[C@@H](CO)O2)c(=O)[nH]c1=O
inactive: [9]

Nc1nnc(-c2cccc(Cl)c2Cl)c(N)n1
inactive: [9]

NC(=O)NO
inactive: [9]

CN(C)C(=O)C(CCN1CCC(O)(c2ccc(Cl)cc2)CC1)(c1ccccc1)c1ccccc1
active: [2] 18.5 µM | [12] 13.1 µM | [9] 12.6 µM | [17] 7.38 µM | [18] 8.28 µM

COCCCC/C(=N\OCCN)c1ccc(C(F)(F)F)cc1
inactive: [9]

O=C1c2c(O)ccc(O)c2C(=O)c2c(NCCNCCO)ccc(NCCNCCO)c21
active: [9] 0.282 µM

COc1cc(Cc2cnc(N)nc2N)cc(OC)c1OC
inactive: [9]

CC[C@@H](CO)NC(=O)[C@@H]1C=C2c3cccc4[nH]cc(c34)C[C@H]2N(C)C1
inactive: [11] | [1] | [2] | [12] | [13] | [14] | [15] | [16]

O=C1NC(=O)C(c2ccccc2)(c2ccccc2)N1
inactive: [9]

CC[C@@H](CO)NC(=O)[C@@H]1C=C2c3cccc4c3c(cn4C)C[C@H]2N(C)C1
active: [4] 16.8 µM | [5] 10.6 µM
inactive: [11] | [1] | [2] | [12] | [3] | [13] | [15] | [10] | [16] | [7]

CC(C)(C(=O)O)c1ccc(C(O)CCCN2CCC(C(O)(c3ccccc3)c3ccccc3)CC2)cc1 (stereo not drawn)
inactive: [9]

CCCN1C[C@H](CSC)C[C@@H]2c3cccc4[nH]cc(c34)C[C@H]21
inactive: [9]

COc1ccc([C@@H]2Sc3ccccc3N(CCN(C)C)C(=O)[C@@H]2OC(C)=O)cc1
active: [9] 1.41 µM

CC(=O)[C@H]1CC[C@H]2[C@@H]3CC[C@H]4C[C@](C)(O)CC[C@]4(C)[C@H]3CC[C@]12C
inactive: [11] | [1] | [2] | [12] | [3] | [4] | [13] | [14] | [15] | [10] | [16] | [5] | [6] | [7]

COc1ccc(C(CN(C)C)C2(O)CCCCC2)cc1 (stereo not drawn)
active: [10] 5.36 µM
inactive: [11] | [1] | [2] | [12] | [3] | [4] | [13] | [14] | [15] | [16] | [5] | [6] | [7]

COc1ccc(Cl)cc1C(=O)NCCc1ccc(S(=O)(=O)NC(=O)NC2CCCCC2)cc1
inactive: [9]

Cc1cccc(C)c1NC(=O)CN1CCCC1=O
inactive: [11] | [1] | [2] | [12] | [3] | [4] | [13] | [14] | [15] | [10] | [16] | [5] | [6] | [7]

CCCN1CCC[C@@H]2Cc3[nH]ncc3C[C@H]21
inactive: [11] | [1] | [2] | [12] | [3] | [4] | [13] | [14] | [15] | [10] | [16] | [5] | [6] | [7]

CC(O)(CS(=O)(=O)c1ccc(F)cc1)C(=O)Nc1ccc(C#N)c(C(F)(F)F)c1 (stereo not drawn)
inactive: [11] | [1] | [2] | [12] | [3] | [4] | [13] | [14] | [15] | [10] | [16] | [5] | [6] | [7]

C[C@@H]1O[C@@H](O[C@H]2C[C@@H](O)[C@]3(CO)[C@H]4[C@H](O)C[C@]5(C)[C@@H](C6=CC(=O)OC6)CC[C@]5(O)[C@@H]4CC[C@]3(O)C2)[C@H](O)[C@H](O)[C@H]1O
inactive: [11] | [1] | [2] | [12] | [3] | [4] | [13] | [14] | [15] | [10] | [17] | [18] | [16] | [5] | [6] | [7]

CC(C(=O)O)c1cccc(C(=O)c2ccccc2)c1 (stereo not drawn)
inactive: [9]

COc1cc2c(c(OC)c1OC)-c1ccc(OC)c(=O)cc1[C@@H](NC(C)=O)CC2
active: [19] 0.0398 µM

O=c1[nH]cc(F)c(=O)[nH]1
active: [18] 10.4 µM

OCCN1CCN(CCCN2c3ccccc3Sc3ccc(C(F)(F)F)cc32)CC1
active: [18] 9.28 µM
